Screens deposited in PubChem BioAssay by several laboratories.
HSF-1 act: increases HSF-1 driven luciferase reporter signal | NIH3T3-HGL HSF-1 luciferase reporter, MG132, 8 h; 100% = twice DMSO control signal | activation, % at 9 µM | actives 1.7% (n = 300,000) | AID 504408;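 active = mean replicate activation of at least 50% with a set share of replicates each reaching 50%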;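 note: 0% = median of the neutral control wells and 100% = twice that signal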
AHR act: activators of human aryl hydrocarbon receptor; P35869; actives 2.5% (n = 320,000); activation, % at 5 µM; AHR-responsive luciferase reporter cells, luminescence; in the data active = activation above about 47%;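 note: 0% = vehicle wells and 100% = reference agonist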
NR0B1 inh: NR0B1 (DAX1) inhibition. HEK293 Gal4-DAX1 luciferase reporter, luminescence. inhibition, % at 6.75 µM. actives 0.99% (n = 340,000);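 active = inhibition above the mean over all tested compounds plus 3 SD, cut at about 4.2% in these data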;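 note: 0% = DAX1-transfected cells with DMSO and 100% = empty-vector control cells with DMSO; inhibition shows as a rise in luminescence from relieved DAX1 repression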
Target sequence (P51843 207-470 limits assumed): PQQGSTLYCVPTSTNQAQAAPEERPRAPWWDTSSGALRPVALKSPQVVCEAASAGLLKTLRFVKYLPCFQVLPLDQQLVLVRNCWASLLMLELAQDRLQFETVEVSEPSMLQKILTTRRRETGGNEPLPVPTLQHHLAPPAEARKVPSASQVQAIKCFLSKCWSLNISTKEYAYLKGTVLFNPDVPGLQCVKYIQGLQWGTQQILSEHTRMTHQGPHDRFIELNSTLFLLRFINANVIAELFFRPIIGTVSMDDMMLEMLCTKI
GAA850 FXN act: increases GAA850 frataxin promoter reporter activity. AID 540364. actives 0.56% (n = 360,000). HEK293 lucGAA850 FXN promoter luciferase reporter, 24 h; percent of 10 µM SAHA response. activation, % at 6 µM;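 active = activation above the average of all compounds screened plus 3 SD, cutoff fixed separately per campaign, cut at about 7.5% in these data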;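 note: 0% = DMSO wells and 100% = 10 µM SAHA wells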
HSF1 inhib: HSF1 inhibition. NIH3T3-HGL HSE-luciferase, MG132-induced, luminescence 8 h; hits give low values. activity change, negative = inhibition, % at 7.5 µM (by protocol). actives 0.77% (n = 300,000). AID 2098;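 active = more than half of replicate wells show activity change below -50%, luminescence cut by over half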;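 note: luciferase reports HSF-1 transcriptional activity via heat shock element; 0% = median of DMSO wells and -100% = zero luminescence signal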
Starred values were filed as active, the others as inactive; . = no result given. This is a sample that favours compounds with a hit; in the whole collection about 5.4% have one here.

SMILES | HSF-1 act | AHR act | NR0B1 inh | GAA850 FXN act | HSF1 inhib
Cc1cc2nc(-c3ccc[nH]c3=O)n(Cc3cccc(F)c3)c2cc1C | 23.5 | 1.3 | -1.3 | 3.4 | 3.6
CC(=O)c1ccc(NC(=O)c2sc3nc(C)c(C)c(C)c3c2N)cc1 | -17.6 | . | 6.7* | 5.0 | -2.2
Cn1ncc2c(N3CCC(Cc4ccccc4)CC3)ncnc21 | 6.7 | 73.3* | -1.7 | 3.0 | 10.8
O=C(CCS(=O)(=O)c1ccccc1)Nc1cccc(-c2nc3ccccc3s2)c1 | 20.1 | 68.5* | 0.2 | 5.5 | 19.6
C#CCNC(=O)C1=C[C@H](c2cn(C(C)=O)c3ccccc23)C[C@H](OCc2ccc(CO)cc2)O1 | -4.8 | 40.5 | -1.0 | -4.4 | -0.3
CC(C)c1nnc(NC(=O)CCC(=O)Nc2ccc3cn[nH]c3c2)s1 | 4.5 | 16.3 | 1.3 | -0.8 | 5.5
CCCNC(=O)C1(C)CCN(C(=O)C2(c3ccc(Cl)cc3)CCCC2)C1 (centres undefined) | . | . | . | -1.7 | .
Cc1cc(C(=O)CSc2nnc(-c3ccccc3)n2-c2ccccc2)c(C)n1-c1ncn[nH]1 | -8.6 | 0.8 | -1.2 | -0.4 | 0.1
Cc1cccc(NC(=O)/C(C#N)=C\c2cn(CC(=O)O)c3ccccc23)c1 | -7.7 | 1.1 | 0.1 | 1.2 | -7.6
CCOC(=O)c1c(-c2ccc(C)o2)csc1NC(=O)COC(=O)c1cccs1 | 7.9 | 2.2 | -0.6 | 1.5 | 8.4
CC(OC(=O)Cn1[nH]c(=O)c2ccccc2c1=O)C(=O)NC1(C#N)CCCCC1 (centres undefined) | -5.7 | 1.5 | 2.0 | 0.4 | -1.3
COc1ccccc1P(=O)(c1ccccc1)c1ccccc1 | -3.6 | -1.3 | -0.5 | 1.9 | -6.0
S=C(c1cccs1)N1CCN(c2ccccc2)CC1 | . | . | 5.7* | 1.8 | .
CC(=O)N(/N=C/c1cccc(C)c1)c1nc(-c2ccc(Br)cc2)cs1 | 12.5 | 78.3* | 0.6 | -0.1 | 1.2
CC(C)CNC(=O)C(=O)NCCCN1CCOCC1 | -5.2 | 0.5 | -0.2 | -1.4 | 2.0
Cn1nnnc1SCCNC/C=C/c1ccccc1 | 77.2* | -1.2 | -0.2 | -0.9 | 18.4
COc1cccc(NC(=O)COC(=O)c2c(F)cccc2F)c1 | 8.6 | -1.4 | 0.9 | 2.8 | -1.3
Cc1ccc(-c2nc3ccccc3[nH]2)cc1NC(=O)c1ccc2c(c1)OCO2 | 87.8* | 15.7 | -1.6 | 0.8 | 33.6
Cc1ccc(-n2c(C)cc(C3=NNC(=NC4CC4)SC3)c2C)cc1C | 12.4 | 50.8* | -0.9 | -5.5 | 5.9
COc1ccccc1C(=O)Nc1ccccc1N1CCN(C(=O)c2ccc(Cl)cc2)CC1 | 32.9 | 0.7 | -0.6 | 3.0 | 9.3
Cc1[nH]c2ccccc2c1CCNC(=O)c1ccc2c(c1[N+](=O)[O-])C(=O)c1ccccc1C2=O | 57.6* | -0.2 | 0.9 | -6.7 | 23.3
C[C@H](NC(=O)c1ccco1)C(=O)Nc1ccc2c(c1)OCO2 | 18.8 | 3.9 | 0.5 | 1.7 | -3.1
CC(C)CC(=O)NC(=S)Nc1nc(-c2ccccc2)cs1 | -7.2 | 67.4* | -0.4 | 4.2 | -6.8
CCOC(=O)C1CCN(C(=O)c2ccc(C)c(S(=O)(=O)N3CCCC3)c2)CC1 | -1.0 | -1.1 | -0.2 | 1.3 | 1.7
CCn1c(C)cc(/C=C2/NC(=O)N(c3ccccc3)C2=O)c1C | -55.1 | 27.4 | 3.3 | -1.9 | -52.1*
SMILES | HSF-1 act | AHR act | NR0B1 inh | GAA850 FXN act | HSF1 inhib
CCCCC(=O)Nc1cccc(-c2csc(-c3ccccc3)n2)c1 | 44.7 | 69.4* | 0.5 | 3.0 | 27.7
COCCCNC(=O)c1ccc(OC)c(OC2CCN(C(C)C)CC2)c1 | 24.3 | -2.6 | 5.2* | 3.8 | -5.0
CCC(=O)N1c2ccc(S(=O)(=O)NC3CCCCC3)cc2CC1C (centres undefined) | -9.1 | -1.4 | 0.1 | 1.4 | -0.7
O=C(CN1CCSC1=O)N1CCN(S(=O)(=O)c2ccccc2)CC1 | . | -0.7 | 0.7 | 0.7 | .
Cc1ccc(-c2ccnc(-c3ccc(O)cc3)n2)cc1 | 65.4* | 0.5 | 1.6 | 5.1 | 22.9
COc1ccc2c(c1OC)C(=O)N(c1ccccn1)C2 | 42.3 | 52.1* | 0.5 | 4.0 | 21.2
CCCNC(=O)C1(C)CCN(C(=O)c2ccc(F)c(Cl)c2)C1 (centres undefined) | . | . | . | 1.5 | .
CCN(C(=O)CSc1nnc(CNc2cccc(OC)c2)n1C1CCCCC1)C1CCS(=O)(=O)C1 (centres undefined) | -11.7 | 1.9 | 0.1 | -2.4 | 0.0
CC(=O)c1c(C(=O)O)c2ccccc2[nH]c1=O | -7.2 | 1.7 | 4.8* | -0.9 | -5.8
CCOc1ccc2nc(N3CCCCCC3)sc2c1 | 71.7* | -4.7 | 2.8 | 2.6 | 44.5
COCCCN(Cc1ccco1)C(=O)CSc1nc2ncccc2[nH]1 | -64.2 | 2.8 | -0.6 | 1.0 | -55.4*
COc1cc(F)ccc1-c1cc(C(=O)NCc2cc(C(F)(F)F)cc(C(F)(F)F)c2)[nH]n1 | . | . | . | -0.8 | .
COc1cccc(NC(=O)CSc2nnc(Cc3cccn3C)n2-c2ccc(F)cc2)c1 | 0.5 | 1.5 | 1.5 | -3.8 | -1.6
Cn1c(/C(C#N)=C(\O)c2ccc(Br)s2)nc2ccccc21 | 23.6 | 51.5* | 0.4 | 3.8 | -1.3
COc1ccc(NC(=O)c2c3c(nc4ccccc24)CCC3)cc1S(=O)(=O)N1CCOCC1 | 10.0 | 7.3 | -1.9 | 2.5 | -1.8
CCc1cc(C(=O)N(CC)CC(=O)Nc2ccc(OC)cc2)sc1C | . | 1.5 | 0.3 | 1.0 | .
Cc1nc(NC(=S)NC(=O)c2cccs2)ccc1Br | 11.2 | 71.5* | 0.6 | 5.5 | 17.4
S=C(Nc1cccc(Br)c1)c1ccccc1 | 33.8 | 79.1* | 0.5 | 4.1 | 18.2
C=CCNC(=O)/C(C#N)=C/c1c(N2CCN(c3ccc(OC)cc3)CC2)nc2c(C)cccn2c1=O | 5.8 | 29.9 | -1.4 | 0.3 | 1.3
C=C1CCC[C@]2(C)C[C@H]3OC(=O)C(CNC(C)(CO)CO)[C@H]3CC12 (some centres undefined) | 73.7* | 2.8 | -0.7 | -2.8 | 43.1
COc1ccc(OC)c(CNC(=O)CCN2C(=O)COc3ccccc32)c1 | -4.4 | 8.4 | -1.2 | 4.2 | 1.0
CCNC(=S)N/N=C/c1ccc(C(=O)O)cc1 | 39.3 | 0.6 | 0.6 | -0.7 | 2.0
COc1ccc(CNC(=O)C2Cc3c(-c4ccc5c(c4)OCO5)ccnc3O2)cc1OC (centres undefined) | . | . | . | -2.2 | .
COc1ccc(CCNc2nc(C)nc3c2oc2ccccc23)cc1OC | -6.7 | 33.8 | -2.4 | -0.8 | 0.7
Nc1cccc(CCc2nc3cc4ccccc4cc3[nH]2)c1 | 14.7 | 62.0* | 1.7 | 0.5 | 11.6
Cc1cc(C)cc(NC(=S)Nc2cccc3cnccc23)c1 | . | . | -1.8 | -0.3 | .
O=S(=O)(Cc1ccc(Cl)cc1)N1CCN(c2ncccn2)CC1 | -20.5 | -3.7 | 0.5 | -0.2 | -5.1
Cc1ccc(S(=O)(=O)N2CCC(=O)c3ccccc32)cc1 | . | . | 1.3 | -0.5 | .
Cc1cccc(-c2nnc(-c3cccc4ccccc34)o2)c1 | . | . | 6.4* | 6.0 | .
